Experimental data published in the supplement of paper PMC10849652.
The full data set covers some 7,900 targets. This sample favours those with a hit. About 0.6% of all pairs of compound and target were hits.

Tests used:
Test in all cases: log2 fold change, soluble protein after heating vs DMSO (PISA); higher = thermal stabilisation; K562 cells, 10 uM, 30 min; active = over 0.2 and 3.5 SD of the protein, either way, in both replicates (recomputed)
ZC3H8 = ZC3H8 (UniProt Q8N5P1)
Summary of the method: (§1)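 Soluble protein was quantified by TMTpro 16plex LC-MS/MS after channel sums were equalised. It was obtained as the supernatant after 21,000xg for 90 min from pooled aliquots of K562 cells (2×10^6 cells/mL, 10 μM compound, 30 min) heated for 3 min across 48°C-58°C and extracted in PBS with 0.5% NP-40 at 4°C. Thermal stability values are relative to control samples and come from duplicates. They are given as log2 fold changes.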

ZC3HC1 = ZC3HC1 (UniProt Q86WB0)
Summary of the method: as §1

ZCCHC9 = ZCCHC9 (UniProt Q8N567)
Summary of the method: as §1

ZDHHC17 = ZDHHC17 (UniProt Q8IUH5)
Summary of the method: as §1

ZDHHC20 = ZDHHC20 (UniProt Q5W0Z9)
Summary of the method: as §1

ZDHHC5 = ZDHHC5 (UniProt Q9C0B5)
Summary of the method: as §1

ZDHHC6 = ZDHHC6 (UniProt Q9H6R6)
Summary of the method: as §1

ZDHHC7 isoform 2 = ZDHHC7 isoform 2 (UniProt Q9NXF8)
Summary of the method: as §1

ZDHHC8 isoform 3 = ZDHHC8 isoform 3 (UniProt Q9ULC8)
Summary of the method: as §1

Measured: log2 fold change

Chain of ZDHHC8 isoform 3 (Q9ULC8 whole entry, looked up, canonical isoform): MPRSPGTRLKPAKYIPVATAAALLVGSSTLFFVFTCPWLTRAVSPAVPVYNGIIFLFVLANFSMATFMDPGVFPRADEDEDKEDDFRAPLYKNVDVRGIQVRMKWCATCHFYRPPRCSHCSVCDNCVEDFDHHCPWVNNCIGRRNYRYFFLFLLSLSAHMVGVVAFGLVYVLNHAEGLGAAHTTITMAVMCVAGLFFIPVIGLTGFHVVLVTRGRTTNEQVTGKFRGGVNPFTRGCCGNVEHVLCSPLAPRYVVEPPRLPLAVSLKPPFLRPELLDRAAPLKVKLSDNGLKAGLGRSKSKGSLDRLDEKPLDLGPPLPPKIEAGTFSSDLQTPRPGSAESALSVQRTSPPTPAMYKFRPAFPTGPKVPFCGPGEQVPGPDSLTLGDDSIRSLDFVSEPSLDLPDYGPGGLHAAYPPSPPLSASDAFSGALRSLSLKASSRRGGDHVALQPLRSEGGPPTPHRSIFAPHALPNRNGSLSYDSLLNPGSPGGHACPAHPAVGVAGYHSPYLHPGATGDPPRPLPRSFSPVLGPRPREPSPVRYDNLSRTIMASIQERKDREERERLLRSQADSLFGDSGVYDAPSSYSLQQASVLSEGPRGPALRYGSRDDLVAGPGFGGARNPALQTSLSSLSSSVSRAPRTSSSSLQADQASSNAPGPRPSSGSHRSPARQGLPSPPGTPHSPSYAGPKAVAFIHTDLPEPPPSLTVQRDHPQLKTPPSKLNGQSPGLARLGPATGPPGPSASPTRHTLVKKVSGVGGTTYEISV
Chain of ZDHHC20 (Q5W0Z9 whole entry, looked up): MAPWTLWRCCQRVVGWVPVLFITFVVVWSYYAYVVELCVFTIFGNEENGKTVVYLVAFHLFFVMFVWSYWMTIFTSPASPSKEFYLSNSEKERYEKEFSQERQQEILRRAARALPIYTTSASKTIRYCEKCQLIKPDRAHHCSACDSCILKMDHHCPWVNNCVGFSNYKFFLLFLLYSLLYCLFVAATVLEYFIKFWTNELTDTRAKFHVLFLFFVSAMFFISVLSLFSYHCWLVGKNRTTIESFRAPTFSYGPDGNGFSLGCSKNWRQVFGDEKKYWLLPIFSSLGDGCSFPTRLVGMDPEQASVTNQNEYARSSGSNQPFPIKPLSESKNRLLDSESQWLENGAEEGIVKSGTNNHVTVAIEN
Chain of ZC3HC1 (Q86WB0 whole entry, looked up): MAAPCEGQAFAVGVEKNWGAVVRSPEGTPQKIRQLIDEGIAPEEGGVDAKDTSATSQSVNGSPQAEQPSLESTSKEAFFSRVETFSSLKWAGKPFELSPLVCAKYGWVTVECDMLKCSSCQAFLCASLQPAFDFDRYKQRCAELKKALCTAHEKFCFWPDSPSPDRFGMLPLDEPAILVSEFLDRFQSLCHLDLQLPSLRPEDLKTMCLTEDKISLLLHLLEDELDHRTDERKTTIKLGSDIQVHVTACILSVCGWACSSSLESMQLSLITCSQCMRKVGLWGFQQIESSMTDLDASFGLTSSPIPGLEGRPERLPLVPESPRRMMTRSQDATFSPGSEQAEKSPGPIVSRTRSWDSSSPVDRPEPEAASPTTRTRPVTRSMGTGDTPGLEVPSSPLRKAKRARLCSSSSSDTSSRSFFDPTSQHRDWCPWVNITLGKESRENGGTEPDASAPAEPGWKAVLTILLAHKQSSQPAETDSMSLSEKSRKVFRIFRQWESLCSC
Chain of ZDHHC5 (Q9C0B5 whole entry, looked up): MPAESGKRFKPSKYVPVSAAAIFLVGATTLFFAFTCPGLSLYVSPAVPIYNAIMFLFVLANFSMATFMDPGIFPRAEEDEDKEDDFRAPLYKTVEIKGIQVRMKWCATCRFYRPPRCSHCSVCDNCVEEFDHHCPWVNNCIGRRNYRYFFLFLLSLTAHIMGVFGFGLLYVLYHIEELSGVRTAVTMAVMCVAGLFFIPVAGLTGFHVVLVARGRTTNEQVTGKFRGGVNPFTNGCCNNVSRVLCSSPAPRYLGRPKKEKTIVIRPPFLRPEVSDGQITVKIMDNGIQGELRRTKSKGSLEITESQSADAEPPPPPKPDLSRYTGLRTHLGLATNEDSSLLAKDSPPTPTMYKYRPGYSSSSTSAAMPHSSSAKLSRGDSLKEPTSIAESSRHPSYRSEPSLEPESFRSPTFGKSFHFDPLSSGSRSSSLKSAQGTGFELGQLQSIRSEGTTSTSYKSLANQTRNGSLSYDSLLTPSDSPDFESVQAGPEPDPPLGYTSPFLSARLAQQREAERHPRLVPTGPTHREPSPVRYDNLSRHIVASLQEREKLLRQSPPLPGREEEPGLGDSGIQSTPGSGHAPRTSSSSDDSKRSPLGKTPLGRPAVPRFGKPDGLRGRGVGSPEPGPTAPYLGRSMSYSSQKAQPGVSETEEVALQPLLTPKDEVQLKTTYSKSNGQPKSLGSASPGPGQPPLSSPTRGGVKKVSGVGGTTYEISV
Chain of ZC3H8 (Q8N5P1 whole entry, looked up): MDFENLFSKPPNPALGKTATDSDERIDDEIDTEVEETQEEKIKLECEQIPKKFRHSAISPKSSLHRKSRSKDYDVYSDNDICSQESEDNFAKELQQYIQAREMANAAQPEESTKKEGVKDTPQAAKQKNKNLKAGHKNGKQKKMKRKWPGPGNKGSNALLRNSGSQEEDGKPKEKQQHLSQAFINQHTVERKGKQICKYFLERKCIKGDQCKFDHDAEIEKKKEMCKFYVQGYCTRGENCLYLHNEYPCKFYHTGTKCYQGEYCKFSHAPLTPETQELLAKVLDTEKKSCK
Chain of ZDHHC7 isoform 2 (Q9NXF8 whole entry, looked up, canonical isoform): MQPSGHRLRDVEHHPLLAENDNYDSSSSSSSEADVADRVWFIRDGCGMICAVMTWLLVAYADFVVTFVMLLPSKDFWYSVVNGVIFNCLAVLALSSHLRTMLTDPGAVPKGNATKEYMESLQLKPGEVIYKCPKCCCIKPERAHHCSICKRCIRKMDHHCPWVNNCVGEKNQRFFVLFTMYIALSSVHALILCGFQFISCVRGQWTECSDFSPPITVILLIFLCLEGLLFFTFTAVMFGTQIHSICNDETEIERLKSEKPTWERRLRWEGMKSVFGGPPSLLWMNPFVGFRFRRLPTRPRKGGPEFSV
Chain of ZDHHC17 (Q8IUH5 whole entry, looked up): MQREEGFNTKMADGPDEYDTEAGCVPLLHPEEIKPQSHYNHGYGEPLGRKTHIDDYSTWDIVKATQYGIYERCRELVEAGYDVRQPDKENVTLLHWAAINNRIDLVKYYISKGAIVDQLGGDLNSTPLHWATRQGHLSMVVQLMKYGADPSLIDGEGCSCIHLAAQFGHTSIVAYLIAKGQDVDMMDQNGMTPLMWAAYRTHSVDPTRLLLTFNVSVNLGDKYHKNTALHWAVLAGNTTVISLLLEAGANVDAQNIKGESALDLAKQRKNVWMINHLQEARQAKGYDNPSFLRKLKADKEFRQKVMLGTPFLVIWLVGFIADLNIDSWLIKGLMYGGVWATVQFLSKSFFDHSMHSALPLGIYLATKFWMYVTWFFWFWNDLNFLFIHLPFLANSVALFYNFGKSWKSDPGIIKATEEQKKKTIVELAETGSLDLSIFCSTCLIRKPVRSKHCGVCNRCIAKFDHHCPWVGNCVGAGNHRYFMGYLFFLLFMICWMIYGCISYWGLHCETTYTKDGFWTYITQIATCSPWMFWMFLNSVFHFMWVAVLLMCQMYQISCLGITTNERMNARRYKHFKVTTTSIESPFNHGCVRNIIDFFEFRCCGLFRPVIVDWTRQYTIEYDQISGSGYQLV
Chain of ZCCHC9 (Q8N567 whole entry, looked up): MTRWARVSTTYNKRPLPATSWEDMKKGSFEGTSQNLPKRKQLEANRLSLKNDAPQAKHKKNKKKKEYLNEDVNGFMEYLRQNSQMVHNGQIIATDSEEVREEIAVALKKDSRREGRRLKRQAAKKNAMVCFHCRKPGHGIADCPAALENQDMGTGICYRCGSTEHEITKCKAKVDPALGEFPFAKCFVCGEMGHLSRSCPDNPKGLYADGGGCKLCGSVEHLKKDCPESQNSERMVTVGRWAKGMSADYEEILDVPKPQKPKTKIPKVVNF
Chain of ZDHHC6 (Q9H6R6 whole entry, looked up): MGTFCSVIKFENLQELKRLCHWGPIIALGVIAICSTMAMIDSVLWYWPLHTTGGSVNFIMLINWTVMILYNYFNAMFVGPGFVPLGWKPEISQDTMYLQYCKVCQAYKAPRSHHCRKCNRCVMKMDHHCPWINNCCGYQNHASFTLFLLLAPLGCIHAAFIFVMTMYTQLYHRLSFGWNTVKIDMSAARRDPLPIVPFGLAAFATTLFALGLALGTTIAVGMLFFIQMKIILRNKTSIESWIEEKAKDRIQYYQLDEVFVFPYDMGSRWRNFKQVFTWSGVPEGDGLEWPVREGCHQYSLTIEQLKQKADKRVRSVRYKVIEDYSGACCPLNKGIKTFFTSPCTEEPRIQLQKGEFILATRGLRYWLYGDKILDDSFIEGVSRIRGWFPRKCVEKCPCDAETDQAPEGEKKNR

O=C(CCCCCCC(=O)Nc1ccccc1)NO [vorinostat]
inactive: ZC3H8 -0.039 | ZC3HC1 0.04 | ZCCHC9 -0.065 | ZDHHC17 -0.079 | ZDHHC20 -0.021 | ZDHHC5 -0.02 | ZDHHC6 -0.108 | ZDHHC7 isoform 2 0.006

Cc1cn(-c2cc(NC(=O)c3ccc(C)c(Nc4nccc(-c5cccnc5)n4)c3)cc(C(F)(F)F)c2)cn1 [nilotinib]
inactive: ZC3H8 0.016 | ZC3HC1 -0.052 | ZCCHC9 -0.046 | ZDHHC17 -0.004 | ZDHHC20 0.016 | ZDHHC5 0.091 | ZDHHC7 isoform 2 0.104 | ZDHHC8 isoform 3 0.086

CC[C@H](C)n1cc(C)c2c(C(=O)NCc3c(C)cc(C)[nH]c3=O)cc(-c3ccc(N4CCNCC4)nc3)cc21
inactive: ZC3H8 -0.012 | ZC3HC1 0.164 | ZCCHC9 0.013 | ZDHHC17 -0.022 | ZDHHC20 -0.046 | ZDHHC5 -0.052 | ZDHHC7 isoform 2 -0.099 | ZDHHC8 isoform 3 -0.064

CCN(CCCOc1ccc2c(Nc3cc(CC(=O)Nc4cccc(F)c4)[nH]n3)ncnc2c1)CCOP(=O)(O)O [barasertib]
inactive: ZC3H8 -0.075 | ZC3HC1 0.108 | ZCCHC9 -0.094 | ZDHHC17 0.067 | ZDHHC20 0.022 | ZDHHC5 -0.001 | ZDHHC8 isoform 3 0.028

Cc1cccc(-c2[nH]c(C(C)(C)C)nc2-c2ccc3nccnc3c2)n1
inactive: ZC3H8 -0.176 | ZC3HC1 0.119 | ZCCHC9 -0.133 | ZDHHC17 -0.095 | ZDHHC20 -0.007 | ZDHHC5 -0.013 | ZDHHC7 isoform 2 0.335 | ZDHHC8 isoform 3 -0.03

CN1CCc2c(c3ccccc3n2Cc2ccc(C(=O)NO)cc2)C1 [Tubastatin A]
inactive: ZC3H8 -0.034 | ZC3HC1 0.07 | ZCCHC9 0.103 | ZDHHC17 -0.012 | ZDHHC20 0.02 | ZDHHC5 0.051 | ZDHHC7 isoform 2 -0.003 | ZDHHC8 isoform 3 0.058

Cc1nc(Nc2n[nH]c3c2CN(C(=O)N[C@H](CN(C)C)c2ccccc2)C3(C)C)c2sccc2n1
inactive: ZC3H8 0.081 | ZC3HC1 -0.103 | ZCCHC9 0.159 | ZDHHC17 -0.012 | ZDHHC20 -0.02 | ZDHHC5 -0.037 | ZDHHC7 isoform 2 0.046 | ZDHHC8 isoform 3 0.013

O=C1NC(=O)/C(=C\c2ccc3nccnc3c2)S1
inactive: ZC3H8 0.044 | ZC3HC1 0.021 | ZCCHC9 -0.015 | ZDHHC17 0.11 | ZDHHC20 0.095 | ZDHHC5 0.007 | ZDHHC8 isoform 3 -0.002

Cc1cc(SCc2sc(-c3ccc(C(F)(F)F)cc3)nc2C)ccc1OCC(=O)O
inactive: ZC3H8 -0.039 | ZC3HC1 0.199 | ZDHHC17 -0.04 | ZDHHC20 -0.249 | ZDHHC5 -0.03 | ZDHHC7 isoform 2 -0.075 | ZDHHC8 isoform 3 0.031

CN(CCOc1ccc(C[C@@H]2SC(=O)NC2=O)cc1)c1ccccn1 (racemic) [rosiglitazone]
inactive: ZC3H8 -0.171 | ZC3HC1 0.086 | ZCCHC9 -0.131 | ZDHHC17 0.052 | ZDHHC20 0.059 | ZDHHC5 -0.016 | ZDHHC8 isoform 3 0.038

C=CC(=O)N1CCC[C@@H](n2nc(-c3ccc(Oc4ccccc4)cc3)c3c(N)ncnc32)C1 [ibrutinib]
inactive: ZC3H8 0.03 | ZC3HC1 -0.041 | ZCCHC9 0.06 | ZDHHC17 -0.029 | ZDHHC20 -0.004 | ZDHHC5 0.02 | ZDHHC8 isoform 3 0.043

O=C(Nc1nc2ccccc2n1CCN1CCOCC1)c1cccc([N+](=O)[O-])c1 [IRAK-1-4 Inhibitor I]
inactive: ZC3H8 -0.098 | ZC3HC1 -0.017 | ZCCHC9 -0.085 | ZDHHC17 -0.008 | ZDHHC20 -0.044 | ZDHHC5 -0.043 | ZDHHC7 isoform 2 0 | ZDHHC8 isoform 3 -0.049

C[C@@H](Oc1cc(-c2cnn(C3CCNCC3)c2)cnc1N)c1c(Cl)ccc(F)c1Cl [crizotinib]
inactive: ZC3H8 0.089 | ZC3HC1 -0.109 | ZCCHC9 0.032 | ZDHHC17 -0.064 | ZDHHC20 0.017 | ZDHHC5 0.075 | ZDHHC7 isoform 2 -0.131 | ZDHHC8 isoform 3 -0.187

O=C(Nc1cccc(Nc2ncc(Br)c(NCCc3cnc[nH]3)n2)c1)N1CCCC1
inactive: ZC3H8 0.038 | ZC3HC1 -0.078 | ZCCHC9 0.08 | ZDHHC17 0.011 | ZDHHC20 -0.025 | ZDHHC5 -0.076 | ZDHHC7 isoform 2 0.028 | ZDHHC8 isoform 3 0.06

Cn1cc(-c2ccc3nnc(C(F)(F)c4ccc5ncccc5c4)n3n2)cn1
inactive: ZC3H8 -0.056 | ZC3HC1 0.038 | ZCCHC9 -0.081 | ZDHHC17 -0.029 | ZDHHC20 0.048 | ZDHHC5 -0.009 | ZDHHC7 isoform 2 0.091

Cc1nc(Nc2ncc(C(=O)Nc3c(C)cccc3Cl)s2)cc(N2CCN(CCO)CC2)n1 [dasatinib]
inactive: ZC3H8 0.123 | ZC3HC1 -0.214 | ZDHHC17 -0.002 | ZDHHC20 -0.163 | ZDHHC5 0.019 | ZDHHC7 isoform 2 -0.063 | ZDHHC8 isoform 3 -0.112

CC(C)N(C[C@H]1O[C@@H](n2cnc3c(N)ncnc32)[C@H](O)[C@@H]1O)[C@H]1C[C@@H](CCc2nc3cc(C(C)(C)C)ccc3[nH]2)C1 [pinometostat]
inactive: ZC3H8 0.017 | ZC3HC1 -0.005 | ZCCHC9 0.187 | ZDHHC17 0.053 | ZDHHC20 0.025 | ZDHHC5 -0.02 | ZDHHC7 isoform 2 -0.024 | ZDHHC8 isoform 3 0.026

CNc1nc(-c2ccc3c(N)n[nH]c3c2)cc(N2C[C@@H](C(=O)NC3CCCCC3)CC[C@H]2C)n1
inactive: ZC3H8 0.012 | ZC3HC1 0.104 | ZDHHC17 0.017 | ZDHHC20 0.121 | ZDHHC5 0.011 | ZDHHC7 isoform 2 -0.03 | ZDHHC8 isoform 3 0

CC1=C(C(=O)Nc2cc3cn[nH]c3cc2F)C(c2ccc(C(F)(F)F)cc2)CC(=O)N1 (centres undefined)
inactive: ZC3H8 -0.072 | ZC3HC1 0.057 | ZCCHC9 0.012 | ZDHHC17 -0.013 | ZDHHC20 0.047 | ZDHHC5 0.022 | ZDHHC7 isoform 2 0.114 | ZDHHC8 isoform 3 -0.083

Cc1cc(Nc2cc(N3CCN(C)CC3)nc(Sc3ccc(NC(=O)C4CC4)cc3)n2)n[nH]1 [tozasertib]
inactive: ZC3H8 0.058 | ZC3HC1 0.047 | ZCCHC9 0.04 | ZDHHC17 -0.02 | ZDHHC20 0.006 | ZDHHC5 -0.057 | ZDHHC7 isoform 2 -0.04 | ZDHHC8 isoform 3 -0.041

Cn1c2cc(S(C)=O)sc2c2cnn(Cc3cccc(N)c3)c(=O)c21 (centres undefined)
inactive: ZC3H8 0.127 | ZC3HC1 -0.135 | ZDHHC17 -0.027 | ZDHHC20 0.084 | ZDHHC5 -0.049 | ZDHHC7 isoform 2 0.02 | ZDHHC8 isoform 3 0.121

COc1ccc(Cn2ccc3ccc(C(=O)NO)cc32)cc1
inactive: ZC3H8 -0.128 | ZC3HC1 0.13 | ZCCHC9 -0.05 | ZDHHC17 0.137 | ZDHHC20 -0.034 | ZDHHC5 -0.01 | ZDHHC7 isoform 2 -0.022 | ZDHHC8 isoform 3 0.07

Cc1ncc(-c2ccnc(Nc3ccc(S(C)(=O)=O)cc3)n2)n1C(C)C
inactive: ZC3H8 0.036 | ZC3HC1 -0.01 | ZCCHC9 0.005 | ZDHHC17 -0.022 | ZDHHC20 0.022 | ZDHHC5 -0.009 | ZDHHC7 isoform 2 0.059 | ZDHHC8 isoform 3 -0.014

COc1cc2ncnc(Nc3ccc(F)c(Cl)c3)c2cc1OCCCN1CCOCC1 [gefitinib]
inactive: ZC3H8 0.021 | ZC3HC1 0.004 | ZCCHC9 -0.062 | ZDHHC17 0.04 | ZDHHC20 -0.067 | ZDHHC5 0.031 | ZDHHC7 isoform 2 0.062 | ZDHHC8 isoform 3 0.023

Cc1ccc(NC(=O)c2ccc(CN3CC[C@H](N(C)C)C3)c(C(F)(F)F)c2)cc1Nc1nccc(-c2cncnc2)n1 [bafetinib]
inactive: ZC3H8 0.052 | ZC3HC1 0.018 | ZCCHC9 0.144 | ZDHHC17 -0.007 | ZDHHC20 0.104 | ZDHHC5 0 | ZDHHC8 isoform 3 -0.03

C[C@H](Nc1ncnc2nc[nH]c12)c1cc2cccc(Cl)c2c(=O)n1-c1ccccc1 [duvelisib]
inactive: ZC3H8 -0.126 | ZC3HC1 -0.002 | ZDHHC17 0.036 | ZDHHC20 0.04 | ZDHHC5 -0.044 | ZDHHC7 isoform 2 0.082 | ZDHHC8 isoform 3 -0.038

O=C1NC(=NCc2cccs2)S/C1=C\c1ccc2ncccc2c1
inactive: ZC3H8 -0.062 | ZC3HC1 0.077 | ZCCHC9 -0.035 | ZDHHC17 0.064 | ZDHHC20 -0.125 | ZDHHC5 0.091 | ZDHHC7 isoform 2 0.161

C#Cc1cccc(Nc2ncnc3cc(OCCOC)c(OCCOC)cc23)c1 [erlotinib]
inactive: ZC3H8 -0.091 | ZC3HC1 0.075 | ZCCHC9 -0.099 | ZDHHC17 0.091 | ZDHHC20 0.163 | ZDHHC5 0.028 | ZDHHC7 isoform 2 0.09

NC1(Cc2ccc(Cl)cc2)CCN(c2ncnc3[nH]ccc23)CC1
inactive: ZC3H8 -0.01 | ZC3HC1 0.019 | ZCCHC9 -0.1 | ZDHHC17 0.022 | ZDHHC20 0.059 | ZDHHC5 0.071 | ZDHHC7 isoform 2 0 | ZDHHC8 isoform 3 0.063
